One assay deals with USO1. Nature of the assay: pooled miR-30 sensor sort-seq; sequence = guide strand. The settings on record: shRNA.
In the case of TATATTATATAGTATGTCCAAA, the sensor-assay potency score (higher = more potent) was -1.01.

TTTTAATGTAGAAACCTGCTGC displayed a sensor-assay potency score (higher = more potent) of 0.733.

In turn, TAGCATTAGATGTAGATTGGTC gave a sensor-assay potency score (higher = more potent) of 0.084.

In another assay the target is USP2. The assay is described as above. Particulars: shRNA.
In the case of TAGGTCTCAGTGTCACTCGGTT, the sensor-assay potency score (higher = more potent) was -0.44.

As to TGAAAGTGTGCCATTCTCCTGT, the sensor-assay potency score (higher = more potent) came to 0.787.

For TAGAACAGTAACCACAATCTGT, the sensor-assay potency score (higher = more potent) was -0.00783.

In turn, ATTGAGTTCATGAAGCACGTGT registered a sensor-assay potency score (higher = more potent) of 0.753.

Regarding TTGGTGAAGAGCCTCATGCAGT, the sensor-assay potency score (higher = more potent) was -0.823.

For TAGTTTTGCAAACTCTTCCACG, the sensor-assay potency score (higher = more potent) was -0.662.

Turning to TTTTGCAAACTCTTCCACGAGG, the sensor-assay potency score (higher = more potent) is -0.596.

Take TAGATATTTTCTCCACATCTGT: the sensor-assay potency score (higher = more potent) was -1.14.

On to TTCTCCACATCTGTCGGCCTTT, for which the sensor-assay potency score (higher = more potent) was -0.4.

In turn, TTAGGTCTCAGTGTCACTCGGT displayed a sensor-assay potency score (higher = more potent) of 0.557.

As to TATTTTCTCCACATCTGTCGGC, the sensor-assay potency score (higher = more potent) came to 0.643.

For a further assay, the target named is USP43. The assay is described as above. The settings on record: shRNA.
Regarding TACTCCACCAACTCGACGGAGG, the sensor-assay potency score (higher = more potent) was -1.32.

Regarding TAGGTAGGGACACACACAGGAA, the sensor-assay potency score (higher = more potent) is -1.19.

Turning to TAGCACCTTGCTCTCACTGTGG, the sensor-assay potency score (higher = more potent) is -0.424.

As for TTTGCACAAAGCTTTGACCTAG, the sensor-assay potency score (higher = more potent) is 0.51.

On to TGTAGAACTGAAAACATTCATC, for which the sensor-assay potency score (higher = more potent) was -0.712.

Regarding TTGCTGAGGATAGACTGCTGGA, the sensor-assay potency score (higher = more potent) was -0.504.

In the case of TAGAACAGGATATAAGCCCCTC, the sensor-assay potency score (higher = more potent) was -0.232.

As to TCGTACAGGAAGTCCAGCGGGT, the sensor-assay potency score (higher = more potent) is -0.327.

In the case of TTGCTGTGTTTGGACCATCTGA, the sensor-assay potency score (higher = more potent) was -0.995.

As to TTCGGAGACAAATAGCTGCAGG, the sensor-assay potency score (higher = more potent) was -0.652.

In turn, TTGCACAAAGCTTTGACCTAGA yielded a sensor-assay potency score (higher = more potent) of 0.359.

For the sequence TTTCCTTGAGTTTCCTTGCTGT, the sensor-assay potency score (higher = more potent) stood at 0.819.

Another assay addresses USP44. The assay is described as above. The settings on record: shRNA.
TACGCTTTGAGTTACACTGGTC showed a sensor-assay potency score (higher = more potent) of 0.148.

Take TATAAAACAAGATATAAGCTTG: the sensor-assay potency score (higher = more potent) was -0.0233.

As for TTGCAGTGTACCCAGAACCCTC, the sensor-assay potency score (higher = more potent) is -1.01.

Regarding TTGCAGTCCACACAGTGCCATT, the sensor-assay potency score (higher = more potent) was -1.55.

Take TACAACATTCAGAACTTGTTTG: the sensor-assay potency score (higher = more potent) is -0.39.

Sequence TTTGATATACTACTGTATCTGT had a sensor-assay potency score (higher = more potent) of 0.327.

In the case of TTGATTTGTTGTCACATGCAAG, the sensor-assay potency score (higher = more potent) is -1.1.

TAACTTGATACTCCAATTCCTG: the sensor-assay potency score (higher = more potent) is -1.33.

Take TTGATCTTCACTTTGAAGCAGA: the sensor-assay potency score (higher = more potent) was -0.107.

As for TATCATTCAGAACATAATCATC, the sensor-assay potency score (higher = more potent) was -1.41.

On to TATCTTTTGCTGGTGATGCTGG, for which the sensor-assay potency score (higher = more potent) was -0.299.

In the case of TTGCACAAGTTCATCATCCGAG, the sensor-assay potency score (higher = more potent) came out at 0.487.

For the origin of these results see the OligoGym collection.
Also: reference of the scale not given here.
